Measurements from PubChem BioAssay (NCATS).
Where “and” joins values, the source holds several entries; their conditions need not be identical. Equal values may be shown once. Results filed as inconclusive are left out. A number with no mark means an inactive call. Calls of active or inactive are those of the source. The call rests on the fitted dose curve; in most records, active means well fitted cell-killing curve with a large enough effect; inconclusive means small, poorly fitted or top-dose-only effect, or effect the other way; inactive means no such curve, though single readings can be large or run the other way.

Assay: Viability qHTS for spleen associated tyrosine kinase inhibitor (SYKi) drug resistant MV4-11 cells (AID 1963824); further: nearly all actives have a fitted effect of over 35% in size
Settings: SYKi-resistant MV4-11 viability, CellTiter-Glo, 72 h; series mostly up to 45 µM; viability, % of control: at the top concentration
From the text: Department of Medicine, Hematology/Oncology
University Hospital Frankfurt, Germany.
Trials have shown promising clinical activity of the selective SYK inhibitor entospletinib in patients with high expressing HOXA9/MEIS1 acute leukemias. As the development of resistance mechanisms is a common problem in the use of targeted drugs, we performed a chemical library screen to identify drug sensitivities in SYK inhibitor resistant AML cells. […] Glucocorticoids are potent immunosuppressants which work in part by inhibiting the transcription of cytokine genes.
Described herein is a viability screen to look for activity in the SYK inhibitor drug resistant cell line against four NCATS compound libraries (MIPE 5.0, NPC, NPACT, and Kinase) totaling 11372 compounds. Active hits were reacquired for confirmation and further secondary assay testing.
SEQUENCE No. (e.g., 1, 2, 3, etc.); […] (e.g., Cells, Incubation, Reagent, etc.); VALUE; DESCRIPTION.
1; Media; 2uL; white, solid-bottom Corning assay plate.
2; Compounds; 23nL; Echo acoustic dispenser.
3; Cell; 5uL; 500 cells per well.
4: Incubation; 72hr; 37 C, 5% CO2, 95% humidity.
5; Reagent; 3uL; CellTiter-Glo reagent (Promega).
6; Incubation; 10min; room temperature.
7; Detection; Luminescence; ViewLux plate reader (PerkinElmer).
NOTES (numbers refer to Sequence numbers above
1. Quantitative high-throughput screening (qHTS) of small molecule compounds was conducted on drug resistant SYKi MV4-11 cell line.
2. Twenty-three nanoliter of small molecule compounds were added to each assay plates using the Echo acoustic dispenser (Beckman Coulter).
3. Cells were seeded into the assay plates at a final density of 500 cells in 5uL of media per well using the Multidrop Combi dispenser.
4. Plates were covered with stainless steel gasketed lids and incubated for 72 hours at standard cell culture conditions.
5. Viability was assessed by adding 3uL of CellTiter-Glo detection reagent (Promega).
6. Plates were covered with gasket lids and incubated for 10 minutes at room temperature.
7. Luminescence was measured on a ViewLux plate reader (PerkinElmer).
Potency means the concentration at half of the fitted maximal effect.

SMILES | viability, % of control | Potency
CC1=CC(=O)CC(C)(C)C1CCC(C)OC1OC(COC(=O)c2cc(O)c(O)c(O)c2)C(O)C(O)C1O (stereo not given) | 106% [at 17.3 µM] | 
CC1=C2CC(=O)C(C)CC/C=C(\C)CC2OC1=O (stereo not given) | 101% | 
COc1ccc(C(=O)OC2C3C=COC(OC4OC(CO)C(O)C(O)C4O)C3C3(CO)OC23)cc1OC (stereo not given) | 92% [at 17.3 µM] | 
O=C(/C=C/c1ccc(O)c(O)c1)O[C@@H]1[C@@H](O)[C@H](OC2CCCCC2O)O[C@H](CO)[C@H]1O (stereo not given in full) | 104% [at 17.3 µM] | 
COc1ccc2cc1Oc1ccc(cc1)C[C@H]1c3c(cc4c(c3Oc3cc5c(cc3OC)CCN(C)[C@@H]5C2)OCO4)CCN1C |  | 9.44 µM (active)
O=C(OCC(O)CO[C@@H]1O[C@H](C(=O)O)[C@@H](O)[C@H](O)[C@H]1O)c1ccccc1 (stereo not given in full) | 96.5% | 
CC(C)[C@@](O)(c1ccc2cc(OC(F)F)c(OC(F)F)cc2c1)c1cn[nH]n1 |  | 20.6 µM (active)
CC[N+](CC)(CC)CCOC(=O)C(C1CCCC1)C1CCCC1 |  | 11.9 µM (active)
COc1cc(/C=C/C(=O)O)ccc1O[C@@H]1O[C@H](CO)[C@@H](O)[C@H](O)[C@H]1O[C@@H]1OC[C@](O)(CO)[C@H]1O | 107% [at 17.3 µM] | 
CC(C)(C)c1ccc(S(=O)(=O)Nc2ccc(-n3ccnc3)cc2)cc1 |  | 10.3 µM (active)
O=C([O-])C[O-].[Pt+2] | 98.5% | 
O=C(/C=C/c1ccc(O)cc1)OC[C@@]1(O)C=C[C@@H]2C(C(=O)O)=CO[C@@H](O[C@@H]3O[C@H](CO)[C@@H](O)[C@H](O)[C@H]3O)[C@@H]21 | 89.7% [at 17.3 µM] | 
CC(C)CC(=O)OC1OC=C(CO[C@@H]2O[C@H](CO)[C@@H](O)[C@H](O)[C@H]2O)C2CC(O)C(O)(CO)C12 (stereo not given in full) | 83% [at 17.3 µM] | 
C=C1[C@@H](OC(C)=O)CC[C@@]2(C)[C@@H](OC(C)=O)[C@H](OC(C)=O)C3=C(C)C[C@H](OC(=O)C(C)CC)[C@@H]([C@@H](OC(C)=O)[C@H]12)C3(C)C (stereo not given in full) |  | 1.22 µM (active)
C[C@@H]1COCCN1c1cc(=O)n2c(n1)N(Cc1cncc(Cl)c1)[C@H](C(F)(F)F)CC2 |  | 4.11 µM (active)
CC(C)COCC(CN(Cc1ccccc1)c1ccccc1)N1CCCC1 (stereo not given) |  | 15 µM (active) and 11.8 µM (active)
C=C1CCC2C(C)(C(=O)O)CCCC2(C)C1CC/C(C)=C\CO (stereo not given) | 71.8% | 
Cn1c(=O)c(F)c(Nc2ccc(I)cc2F)c2c(=O)n(C[C@@H](O)CO)cnc21 |  | 0.0235 µM (active)
Cc1nn(Cc2ccccc2Cl)c(C)c1CN(C)CC(O)COc1ccc(Cl)cc1 (stereo not given) |  | 7.42 µM (active)
COc1cc(O[C@@H]2O[C@H](CO[C@H]3OC[C@](O)(CO)[C@H]3O)[C@@H](O)[C@H](O)[C@H]2O)cc(OC)c1O | 92.1% [at 17.3 µM] | 

SMILES | viability, % of control | Potency
CCC(=O)NS(=O)(=O)c1ccc(-c2c(-c3ccccc3)noc2C)cc1 |  | 8.2 µM (active)
O=C(O)CCCCC(CCSCc1ccccc1)SCc1ccccc1 (stereo not given) |  | 13.2 µM (active)
CCc1cc(S(=O)(=O)O)c2cc(C(C)C)cccc1-2 | 97% | 
CCOC(=O)c1cnc2c(cnn2CC)c1NN=C(C)C | 71.1% | 
CCN(CC)CCc1nc(-c2ccccc2)no1 | 87.1% | 
NCCCC(O)(P(=O)(O)O)P(=O)(O)O | 65.3% | 
O=C1NC(O)CCN1[C@@H]1O[C@H](CO)[C@H](O)[C@H]1O (stereo not given in full) | 88.9% | 
COc1cc(/C=C/C(=O)O[C@@H]2O[C@H](CO)[C@@H](O)[C@H](O)[C@H]2O)ccc1O | 94.4% | 
CC(C/C=C/C(C)(C)O)C1CCC(C)(O)C(O)C1 (stereo not given) | 83.5% | 
C[C@@H]1O[C@@H](O[C@H]2[C@H](O)[C@@H](O)[C@H](OC[C@H]3O[C@@H](OC(=O)[C@]45CCC(C)(C)C[C@H]4C4=CCC6[C@@]7(C)C[C@@H](O)[C@H](O)[C@@](C)(CO)C7[C@H](O)C[C@@]6(C)[C@]4(C)CC5)[C@H](O)[C@@H](O)[C@@H]3O)O[C@@H]2CO)[C@H](O)[C@H](O)[C@H]1O (stereo not given in full) | 79.5% [at 9.25 µM] | 
C[C@@H]1CC[C@@]2(OC1)O[C@H]1C[C@H]3[C@@H]4CC[C@H]5C[C@@H](O)CC[C@]5(C)[C@H]4CC(=O)[C@]3(C)[C@H]1[C@@H]2C | 73.5% [at 4.97 µM] | 
COc1cc(/C=C/C(=O)O[C@H]2[C@H](O)[C@@H](CO)O[C@@]2(CO)O[C@H]2O[C@H](CO)[C@@H](O)[C@H](O)[C@H]2O)ccc1O | 97.1% [at 17.3 µM] | 
O=C(CCCCCCNC(=O)c1cnc(N(c2ccccc2)c2ccccc2)nc1)NO |  | 2.35 µM (active)
Cc1cc(Nc2cc(CN3CCOCC3)c3nc(C)c(Cc4ccc(Cl)cc4F)n3n2)n[nH]1 |  | 259 nM (active) and 235 nM (active)
C/C(=C\CO)CC/C=C(\C)C(=O)O[C@@H]1O[C@H](CO)[C@@H](O)[C@H](O)[C@H]1O | 86.4% | 
CC(=O)N/N=C/c1ccc([N+](=O)[O-])o1 |  | 23.7 µM (active)
Cc1cccc(C)c1NC(=O)CN1CCCC1 |  | 5.96 µM (active)
COc1cc(Nc2cnc(C#N)c(O[C@H](C)CN(C)C)n2)ncc1-c1cnn(C)c1 |  | 1.32 µM (active)
c1ccc(-c2oc3ncnc(NC[C@@H]4CCCO4)c3c2-c2ccccc2)cc1 |  | 13 µM (active)
C/C=C/C[C@@H](C)C(=O)[C@H]1C(=O)N[C@@H](C(C)C)C(=O)N(C)CC(=O)N(C)[C@@H](CC(C)C)C(=O)N[C@@H](C(C)C)C(=O)N(C)[C@@H](CC(C)C)C(=O)N[C@@H](C)C(=O)N[C@H](C)C(=O)N(C)[C@@H](CC(C)C)C(=O)N(C)[C@@H](CC(C)C)C(=O)N(C)[C@@H](C(C)C)C(=O)N1C |  | 4.07 µM (active)
